# Experimental data: PubChem BioAssay (NCI)
# About 79,000 compounds went through this panel and 15% of them were active in at least one assay; those are over-represented in the sample as a whole. A number with no mark means an inactive call. Active and inactive are the calls of the source. Rule as the data show it: active = growth inhibition above about 70%; inactive = the rest.
# Columns and labels:
# [1] = NCI Yeast Anticancer Drug Screen. Data for the rad52 strain (AID 147);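 also: 0% = growth of vehicle-treated control cultures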; details: S. cerevisiae rad52 mutant growth inhibition, stronger effect = higher value
# Outline: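 Compounds are applied to a genetically defined yeast strain lacking normal DNA damage repair, and inhibition of growth is expressed relative to cultures given vehicle only.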
# [2] = NCI Yeast Anticancer Drug Screen. Data for the wt1 strain (AID 149);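 also: 0% = growth of vehicle-treated wt1 cultures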; details: S. cerevisiae wt1 strain (SPY 50644) growth inhibition, stronger effect = higher value
# Outline: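 Compounds are added to wt1 yeast cultures. Growth is then measured. Inhibition is expressed relative to vehicle-treated controls.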
# [3] = NCI Yeast Anticancer Drug Screen. Data for the rad50EPP+ strain (AID 151);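 also: 0% = growth of vehicle-treated control cultures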; details: S. cerevisiae rad50 mutant strain, stronger effect = higher value
# Outline: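 Compounds were applied to the rad50EPP+ yeast strain, which bears a defined DNA repair alteration, and growth inhibition was determined relative to vehicle-treated cultures.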
# [4] = NCI Yeast Anticancer Drug Screen. Data for the mgt1 strain (AID 153); details: S. cerevisiae mgt1 mutant growth inhibition, stronger effect = higher value
# Outline: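 Strain: mgt1 yeast, one of a set carrying defined DNA damage repair or cell cycle control alterations. Compound-treated growth compared with vehicle.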
# [5] = NCI Yeast Anticancer Drug Screen. Data for the rad50 strain (AID 155);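 also: 0% = growth of vehicle-only cultures of the same strain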; details: S. cerevisiae rad50 strain growth inhibition, stronger effect = higher value
# Outline: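 Inhibition values express reduced yeast growth in compound-treated cultures relative to vehicle-treated controls.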
# [6] = NCI Yeast Anticancer Drug Screen. Data for the mec2-1 strain (AID 157); details: S. cerevisiae mec2-1 strain, stronger effect = higher value
# Outline: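 Strain: mec2-1 (DNA repair/cell cycle alteration). Compound exposure, then growth measured; inhibition expressed relative to vehicle.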
# [7] = NCI Yeast Anticancer Drug Screen. Data for the rad14 strain (AID 159);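 also: 0% = growth of vehicle-treated control cultures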; details: S. cerevisiae rad14 strain growth inhibition, stronger effect = higher value
# Outline: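 A mutant yeast strain defective in DNA damage repair is treated with compound; inhibition of its growth is scored against untreated, vehicle-exposed cultures.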
# [8] = NCI Yeast Anticancer Drug Screen. Data for the sgs1 mgt1 strain (AID 161);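 also: 0% = growth of cultures given vehicle only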; details: S. cerevisiae sgs1 mgt1 strain, stronger effect = higher value
# Outline: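 Test agents were incubated with a DNA-repair-mutant yeast strain. Growth was then read and compared against vehicle-treated controls.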
# [9] = NCI Yeast Anticancer Drug Screen. Data for the CLN2oe strain (AID 163);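 also: 0% = growth of vehicle-only control cultures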; details: S. cerevisiae CLN2oe strain, stronger effect = higher value
# Outline: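 Growth of a genetically modified yeast strain is measured after compound exposure and compared with cultures given vehicle alone.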
# [10] = NCI Yeast Anticancer Drug Screen. Data for the bub3 strain (AID 167); details: S. cerevisiae bub3 mutant strain, stronger effect = higher value
# Outline: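 Steps: expose the mutant yeast strain to compound; grow alongside vehicle-treated cultures; measure growth; express inhibition against the vehicle cultures.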
# [11] = NCI Yeast Anticancer Drug Screen. Data for the wt2 strain (AID 169);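 also: 0% = growth of vehicle-treated yeast cultures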; details: S. cerevisiae wt2 strain growth inhibition, stronger effect = higher value
# Outline: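 This strain belongs to a panel of yeast strains with defined genetic alterations in DNA damage repair or cell cycle control. Compounds are applied, and growth inhibition is measured against vehicle-treated cultures.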
# [12] = NCI Yeast Anticancer Drug Screen. Data for the mlh1 strain (AID 171);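 also: 0% = growth of vehicle-treated control cultures of the same strain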; details: S. cerevisiae mlh1 strain growth inhibition, stronger effect = higher value
# Outline: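 Growth of the mutant yeast strain after compound exposure, expressed as inhibition relative to vehicle-only controls.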
# [13] = NCI Yeast Anticancer Drug Screen. Data for the sgs1 strain (AID 173);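 also: 0% = growth of vehicle-only control cultures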; details: S. cerevisiae sgs1 mutant, stronger effect = higher value
# Outline: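 Growth of a yeast strain bearing a defined genetic alteration is measured after compound treatment. Inhibition is expressed relative to vehicle-only controls.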
# [14] = NCI Yeast Anticancer Drug Screen. Data for the mlh1 rad18 strain (AID 175); details: S. cerevisiae mlh1 rad18 strain growth inhibition, stronger effect = higher value
# Outline: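 Read-out is yeast growth inhibition, calculated against vehicle-only controls. The compound was applied to a strain engineered with DNA damage repair alterations.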
# [15] = NCI Yeast Anticancer Drug Screen. Data for the rad18 strain (AID 177); details: S. cerevisiae rad18 mutant growth inhibition, stronger effect = higher value
# Outline: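 Growth of the mutant yeast strain after compound exposure, normalised to vehicle-only cultures.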
# [16] = at 5.0 µM (retest, dose inferred, filed as 0.5)
# [17] = at 50.0 µM (retest, dose inferred, filed as 5.0)
structure (smiles),measurement,setting,value
Cc1cc(O)c(C(C)C)cc1C1(c2cc(C(C)C)c(O)cc2C)OC(=O)c2ccccc21,growth inhibition,[1]; at 1.2 µM,-4%
same,growth inhibition,[1]; at 3.7 µM,-3%
same,growth inhibition,[1]; at 11.0 µM,-5%
same,growth inhibition,[1]; at 33.0 µM,-3%
same,growth inhibition,[1]; at 100.0 µM,34%
same,growth inhibition,[2]; at 1.2 µM,2%
same,growth inhibition,[2]; at 3.7 µM,2%
same,growth inhibition,[2]; at 11.0 µM,5%
same,growth inhibition,[2]; at 33.0 µM,1%
same,growth inhibition,[2]; at 100.0 µM,20%
same,growth inhibition,[3]; at 1.2 µM,0%
same,growth inhibition,[3]; at 3.7 µM,-1%
same,growth inhibition,[3]; at 11.0 µM,0%
same,growth inhibition,[3]; at 33.0 µM,0%
same,growth inhibition,[3]; at 100.0 µM,0%
same,growth inhibition,[4]; at 1.2 µM,-1%
same,growth inhibition,[4]; at 3.7 µM,-1%
same,growth inhibition,[4]; at 11.0 µM,-2%
same,growth inhibition,[4]; at 33.0 µM,-3%
same,growth inhibition,[4]; at 100.0 µM,18%
same,growth inhibition,[5]; at 1.2 µM,3%
same,growth inhibition,[5]; at 3.7 µM,0%
same,growth inhibition,[5]; [16],17%
same,growth inhibition,[5]; at 11.0 µM,10%
same,growth inhibition,[5]; at 33.0 µM,1%
same,growth inhibition,[5]; [17],98% (active)
same,growth inhibition,[5]; at 50.0 µM,94.1% (active)
same,growth inhibition,[5]; at 100.0 µM,36%
same,growth inhibition,[6]; at 1.2 µM,2%
same,growth inhibition,[6]; at 3.7 µM,2%
same,growth inhibition,[6]; [16],0%
same,growth inhibition,[6]; at 11.0 µM,1%
same,growth inhibition,[6]; at 33.0 µM,4%
same,growth inhibition,[6]; [17],98% (active)
same,growth inhibition,[6]; at 50.0 µM,91.7% (active)
same,growth inhibition,[6]; at 100.0 µM,29%
same,growth inhibition,[7]; at 1.2 µM,-1%
same,growth inhibition,[7]; at 3.7 µM,1%
same,growth inhibition,[7]; at 11.0 µM,-1%
same,growth inhibition,[7]; at 33.0 µM,-4%
same,growth inhibition,[7]; at 100.0 µM,33%
same,growth inhibition,[8]; [16],16%
same,growth inhibition,[8]; [17],98% (active)
same,growth inhibition,[8]; at 50.0 µM,82% (active)
same,growth inhibition,[9]; at 1.2 µM,-3%
same,growth inhibition,[9]; at 3.7 µM,-2%
same,growth inhibition,[9]; at 11.0 µM,-6%
same,growth inhibition,[9]; at 33.0 µM,-5%
same,growth inhibition,[9]; at 100.0 µM,12%
same,growth inhibition,[10]; at 1.2 µM,-2%
same,growth inhibition,[10]; at 3.7 µM,1%
same,growth inhibition,[10]; [16],-12%
same,growth inhibition,[10]; at 11.0 µM,-34%
same,growth inhibition,[10]; at 33.0 µM,16%
same,growth inhibition,[10]; [17],98% (active)
same,growth inhibition,[10]; at 50.0 µM,91.1% (active)
same,growth inhibition,[10]; at 100.0 µM,24%
same,growth inhibition,[11]; at 1.2 µM,-2%
same,growth inhibition,[11]; at 3.7 µM,-4%
same,growth inhibition,[11]; at 11.0 µM,-3%
same,growth inhibition,[11]; at 33.0 µM,-3%
same,growth inhibition,[11]; at 100.0 µM,31%
same,growth inhibition,[12]; at 1.2 µM,5%
same,growth inhibition,[12]; at 3.7 µM,3%
same,growth inhibition,[12]; at 11.0 µM,3%
same,growth inhibition,[12]; at 33.0 µM,-24%
same,growth inhibition,[12]; at 100.0 µM,31%
same,growth inhibition,[13]; at 1.2 µM,2%
same,growth inhibition,[13]; at 3.7 µM,4%
same,growth inhibition,[13]; at 11.0 µM,5%
same,growth inhibition,[13]; at 33.0 µM,2%
same,growth inhibition,[13]; at 100.0 µM,48%
same,growth inhibition,[14]; [16],9%
same,growth inhibition,[14]; [17],98% (active)
same,growth inhibition,[14]; at 50.0 µM,91.6% (active)
same,growth inhibition,[15]; at 1.2 µM,10%
same,growth inhibition,[15]; at 3.7 µM,4%
same,growth inhibition,[15]; at 11.0 µM,-2%
same,growth inhibition,[15]; at 33.0 µM,3%
same,growth inhibition,[15]; at 100.0 µM,32%
